# Results as given in the supplement of paper PMC4840960.
# Legend:
# [1] = test system: E18 rat cortical neuron-glia co-culture; assay: fiber score / MBP score (myelination specific beyond OL differentiation) (ratio); higher = more myelination-specific MBP alignment; conditions: treatment time: 8 days (DIV5-DIV13)
# In short: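 Fiber score divided by MBP score is the read-out; fiber score is continuous MBP fiber length per Olig2+ nucleus, and MBP score is thresholded MBP area × intensity per Olig2+ nucleus. Primary E18 rat cortical co-cultures were dissociated with papain and seeded at 20,000 cells/well on poly-d-lysine/laminin 96-well plates. Library compounds at 1 or 5 µM were given in myelination medium from DIV5 to DIV13, after which cells were fixed in 4 % paraformaldehyde, immunostained for MBP and Olig2 with DAPI, and imaged in four 10X fields per well in duplicate wells.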
# [2] = test system: E18 rat cortical neuron-glia co-culture; assay: myelination (MBP fiber length per Olig2+ nucleus), % of 1 µM DAPT response (DMSO = 0) (% of DAPT); higher = more myelination, active = 50 or more; conditions: treatment time: 8 days (DIV5-DIV13)
# In short: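 Four 10X fields in each of duplicate wells were analysed after cultures were fixed in 4 % paraformaldehyde and immunostained for MBP and Olig2, with DAPI as the nuclear counterstain. The cultures were papain-dissociated primary E18 rat cortical co-cultures at 20,000 cells/well on poly-d-lysine/laminin 96-well plates, dosed with library compounds at 1 or 5 µM in myelination medium from DIV5 to DIV13. The myelination readout was continuous straight MBP fiber length per Olig2+ nucleus, with 0.1 % DMSO set to 0 and a 1 µM positive control set to 100.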
Compound,fiber score / MBP score ([1]; 1 µM),fiber score / MBP score ([1]; 5 µM),myelination ([2]; 1 µM),myelination ([2]; 5 µM)
COc1ccc(/C=C/C(=O)Nc2ccccc2C(=O)O)cc1OC [Tranilast],0.857,0.89,-12.7 (inactive),-4.27 (inactive)
CC(=O)[C@H]1CC[C@H]2[C@@H]3C[C@H](C)C4=CC(=O)CC[C@]4(C)[C@H]3[C@@H](O)C[C@]12C [Medrysone],1.11,1.1,5.47 (inactive),6.18 (inactive)
CCOC(=O)[C@H](CCc1ccccc1)N[C@@H](C)C(=O)N1CCC[C@H]1C(=O)O [Enalapril],0.732,0.734,-22.3 (inactive),-27.5 (inactive)
CC(C)(C(=O)O)c1ccc(C(O)CCCN2CCC(C(O)(c3ccccc3)c3ccccc3)CC2)cc1 (configuration not stated) [Fexofenadine],0.774,0.82,0.24 (inactive),0.141 (inactive)
CCN(CC)CCOC(=O)C1(C2CCCCC2)CCCCC1 [Dicyclomine],0.616,0.288,-14.3 (inactive),-24.6 (inactive)
CC(=O)O[C@]1(C(C)=O)CC[C@H]2[C@@H]3C[C@H](C)C4=CC(=O)CC[C@]4(C)[C@H]3CC[C@@]21C [Medroxyprogesterone acetate],1.1,0.549,0.776 (inactive),-11.3 (inactive)
CN1CCC(=C2c3ccccc3CCc3sccc32)CC1 [Pizotyline],0.579,0.636,-41 (inactive),-22 (inactive)
CC(C(=O)O)c1ccc(CC2CCCC2=O)cc1 (configuration not stated) [loxoprofen],0.944,0.875,1.34 (inactive),-10.6 (inactive)
